Experimental data taken from PubChem BioAssay (NCI).
This is part of a sample that, as a whole, favours compounds with a hit. Of some 83,000 tested, about 20% had one in any assay.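 Interpretation: 100, growth as untreated; towards 0, rising growth inhibition; 0, no net growth; 0 to -100, cell death. Compounds scoring below 10 were considered active.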 Active and inactive are the calls of the source.

Columns and labels:
Test in all cases: NCI-60 one-dose screen, 48 h (100 = growth as untreated, 0 = no growth, -100 = all killed)
Settings in all cases: 10 µM unless noted
[1] = tested on: HCT-15 colon
[2] = tested on: HT29 colon
[3] = tested on: SNB-75 CNS
[4] = tested on: SNB-19 CNS
[5] = tested on: U251 CNS
[6] = tested on: PC-3 prostate
[7] = tested on: SK-MEL-5 melanoma
[8] = tested on: UACC-62 melanoma
[9] = tested on: LOX IMVI melanoma
[10] = tested on: SK-MEL-28 melanoma
[11] = tested on: SK-MEL-2 melanoma
[12] = tested on: SN12C renal
[13] = tested on: UO-31 renal
[14] = tested on: TK-10 renal
[15] = tested on: ACHN renal
[16] = tested on: CAKI-1 renal
[17] = tested on: A498 renal
[18] = tested on: CCRF-CEM leukemia
[19] = tested on: MOLT-4 leukemia

Measured: growth

Nc1c(C(=O)Nc2cccc(Cl)c2Cl)sc2nc3c(cc12)C(=O)CCC3
active: [17] -3.22%
inactive: [1] 75.5% | [2] 85.5% | [3] 54.7% | [4] 70.2% | [5] 120% | [6] 93.7% | [7] 49.8% | [8] 64.6% | [9] 95.5% | [10] 65% | [11] 38% | [12] 86.8% | [13] 78.8% | [14] 81.9% | [15] 98.1% | [16] 79% | [18] 86.2% | [19] 106%

Cc1cc(-c2ccccc2)c(C)n1Cc1ccc(Cl)cc1
inactive: [1] 32.8% | [2] 13.8% | [3] 38.5% | [4] 61% | [5] 25% | [6] 57.3% | [7] 40.7% | [8] 40.7% | [9] 45% | [10] 55.8% | [11] 31.2% | [12] 49.3% | [13] 50.5% | [14] 76.6% | [15] 54.8% | [16] 21.5% | [17] 23.8% | [18] 43.5% | [19] 17.1%

Cc1ccc(OCCn2c(C)nn(-c3ccc(Cl)cc3)c2=O)cc1
inactive: [1] 111% | [2] 119% | [3] 82.6% | [4] 109% | [5] 101% | [6] 92.4% | [7] 109% | [8] 103% | [9] 96.3% | [10] 101% | [11] 146% | [12] 105% | [13] 83.9% | [14] 131% | [15] 103% | [16] 93.7% | [17] 117% | [18] 99.9% | [19] 111%

CC[C@]1(O)C[C@@H]2CN(Cc3c([nH]c4ccccc34)[C@@](C(=O)OC)(c3cc4c(cc3OC)N(C)[C@H]3[C@@](O)(C(=O)OC)[C@H](OC(C)=O)[C@]5(CC)[C@@H]6C[C@@H]6CN6CC[C@]43[C@@H]65)C2)C1
active: [2] -2.26% | [5] 6.95% | [7] 2.99% | [11] 9.71% | [17] -8.06% | [18] 1.15% | [19] 1.8%
inactive: [1] 60.7% | [3] 10.1% | [4] 51.7% | [6] 14% | [8] 34% | [9] 19.1% | [10] 64.4% | [12] 34.1% | [13] 68.5% | [14] 55.7% | [15] 47.8% | [16] 50.6%

COc1ccc(-c2cn[nH]c2-c2cc(OC)c3c(c2)OCCO3)cc1
active: [2] 1.7% | [3] -5.75% | [11] 9.5% | [17] -13.4%
inactive: [1] 20.7% | [4] 60.4% | [5] 16.4% | [6] 28.4% | [7] 25.4% | [8] 37.6% | [9] 30.2% | [10] 49.3% | [12] 29.6% | [13] 50.4% | [14] 57.8% | [15] 38% | [16] 56.9% | [18] 17.4% | [19] 12%

FC(F)(F)c1cccc(-n2nnc3cnc(Nc4ccc(N5CCCCC5)cc4)nc32)c1
active: [10] -0.691%
inactive: [1] 66.1% | [2] 74.3% | [3] 65.7% | [4] 94.3% | [5] 62.9% | [6] 50.2% | [7] 86.7% | [8] 48.2% | [9] 90% | [11] 96.8% | [12] 91% | [13] 100% | [14] 97.2% | [15] 56% | [16] 72.9% | [17] 89.4% | [18] 34.1% | [19] 63%

CCCCCCC[C@@H](O)CC(=O)N[C@H](CCCCN)C(=O)N[C@H](Cc1c[nH]c2ccccc12)C(=O)NC(CCCCN)C(=O)N[C@H](CC(C)C)C(=O)N[C@H](Cc1ccccc1)C(=O)N[C@H](CCCCN)C(=O)N[C@H](CCCCN)C(=O)N[C@H](CC(C)C)C(=O)N1CCCC1C(=O)N[C@H](CCCCN)C(=O)N[C@H](Cc1ccccc1)C(=O)N[C@H](CC(C)C)C(=O)N[C@H](Cc1c[nH]cn1)C(=O)N[C@H](CC(C)C)C(=O)N[C@H](C)C(=O)N[C@H](CCCCN)C(=O)N[C@H](CCCCN)C(=O)N[C@H](Cc1ccccc1)C(=O)O (stereo partly drawn)
active: [1] -40.3% | [2] -52.7% | [3] -62.3% | [4] -46.4% | [5] -60.5% | [6] -55.3% | [7] -25.7% | [8] -39.2% | [9] -38.6% | [10] -39.8% | [11] -60.1% | [12] -40.7% | [13] -54.5% | [14] -80.4% | [15] -50.9% | [16] -70.3% | [17] -54.1% | [18] -39.6% | [19] -25.9%

COc1ccc(C2CC(c3cccs3)=NN2c2ccc(S(=O)(=O)NC(=O)Nc3ccc(C)cc3)cc2)cc1 (stereo not drawn)
inactive: [1] 99.3% | [2] 128% | [3] 93.7% | [4] 108% | [5] 94.1% | [6] 86.3% | [7] 61.4% | [8] 38.1% | [9] 99.7% | [10] 47.8% | [11] 60.9% | [12] 111% | [13] 85.7% | [14] 96.8% | [15] 96.6% | [16] 95.8% | [17] 109% | [18] 87.9% | [19] 94.4%

CCC1CCc2nc3sc(C(=O)Nc4ccccc4C)c(N)c3cc2C1 (stereo not drawn)
inactive: [1] 26.3% | [3] 25.9% | [4] 54.1% | [5] 42% | [6] 26.8% | [7] 26.6% | [8] 33.2% | [9] 35% | [10] 49.5% | [11] 21.9% | [12] 58% | [13] 37.6% | [14] 59.6% | [15] 47.4% | [16] 29.4% | [17] 33.2% | [18] 18.7% | [19] 39.7%
active: [2] 7.01%

O=C1Nc2ccc(Br)cc2C1=N/C=c1\[nH]c(=O)/c(=C/c2ccc(Cl)cc2)s1
inactive: [1] 90.3% | [2] 97.9% | [3] 93.9% | [4] 94% | [5] 83.7% | [6] 92% | [7] 99.1% | [8] 91.2% | [9] 103% | [10] 105% | [11] 99.7% | [12] 102% | [13] 85.2% | [14] 101% | [15] 90.8% | [16] 101% | [17] 94.5% | [18] 87.9% | [19] 90.9%

COc1cccc(NC(=O)Cn2cc3c(=O)oc4ccccc4c3n2)c1
inactive: [1] 109% | [2] 105% | [3] 64.7% | [4] 102% | [5] 125% | [6] 97.4% | [7] 100% | [8] 100% | [9] 113% | [10] 94% | [11] 101% | [12] 103% | [13] 88.5% | [14] 111% | [15] 116% | [16] 95.6% | [17] 87.2% | [18] 102% | [19] 111%

CCCCCCc1nc2c(c(C)nn2-c2ccccc2)c2c1CCCCC2
inactive: [1] 108% | [2] 100% | [3] 105% | [4] 99.9% | [5] 102% | [6] 94.1% | [7] 94.3% | [8] 101% | [9] 98.2% | [10] 107% | [11] 116% | [12] 104% | [13] 91.5% | [14] 126% | [15] 107% | [16] 94.8% | [17] 104% | [18] 101% | [19] 106%
